# Source: PubChem BioAssay
# DT40 TDP1 CPT: DT40-hTDP1 cell growth loss with CPT. hit rate 12% among 420,000. Potency, µM (titrated, usually from 46.2 µM), without a hit: top-dose activity change, negative = growth inhibition, most hits filed as inhibitors. AID 686979. chicken DT40 Tdp1-/-;hTDP1 cells + 20 nM CPT, ATP luminescence, 48 h; note: potency is the fitted concentration of half-maximal effect; % is set by controls: 0 for no effect and ±100 for the full control effect; nearly all actives have a fitted effect of over 55% in size
#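 Chicken DT40 Tdp1-/- cells complemented with human TDP1, 400 cells/well, exposed to compounds plus 20 nM camptothecin for at least 48 h at 37 C; viability read as ATP content by CellTiter-Glo luminescence.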
# IL-1B inflam inh: inflammasome signaling inhibition, IL-1 beta readout | hit rate 4.7% among 360,000 | activity change, % at 57.5 µM | THP-1 LPS/ATP IL-1B secretion, AlphaLISA, 16 h; active compounds read low | AID 743279; in the data active = activity change below about -50%; inconclusive = mostly about -30% to -49%; note: % is set by controls: 0 for no effect and ±100 for the full control effect
#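 Secreted IL-1B measured by AlphaLISA bead assay after 16 h compound exposure of THP-1 cells; compounds (final up to 57.5 uM) added 1 h before LPS (250 ng/mL) and ATP (1.25 mM) stimulation; lower signal means less secretion.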
# TDP1 cell noCPT: qHTS for Inhibitors of human tyrosyl-DNA phosphodiesterase 1 (TDP1): qHTS in cells in absence of CPT. DT40 Tdp1-/- hTDP1 cells, no CPT, ATP luminescence, 48 h. Potency, µM (titrated, usually from 46.2 µM), without a hit: top-dose activity change, negative = growth inhibition, usual class: inhibitors. hit rate 15% among 420,000. AID 686978, 2013; note: potency is the fitted concentration of half-maximal effect; % is set by controls: 0 for no effect and ±100 for the full control effect; nearly all actives have a fitted effect of over 55% in size
#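 A cellular qHTS used chicken DT40 cells lacking endogenous Tdp1 but carrying stably transfected human TDP1. Compounds were applied without camptothecin, and cell growth kinetics were judged by ATP-dependent luminescence after ≥48 hr.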
# HepG2 tox: counter-screen for TGF-b inhibitors: cytotoxicity in HepG2 cells; Potency, µM (top dose mostly 46.1 µM), for inactives: top-dose activity change, negative = cytotoxicity, actives largely listed as cytotoxic; HepG2 CAGA-GFP viability, ATP luminescence, 18 h; hit rate 0.76% among 410,000; AID 588856; note: potency is the fitted concentration of half-maximal effect
#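 CellTiter-Glo luminescence gave cytotoxicity after 18 hours at 37 degrees C. The cells were HepG2 CAGA-GFP in 1% FBS DMEM, stimulated with 500 pg/mL TGF-beta after compound addition. %Activity was normalised to no-cell wells (complete cell-killing) and DMSO (no toxicity), and curves were fitted and classified.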
# TDP1 inh: inhibitors of human tyrosyl-DNA phosphodiesterase TDP1 | Q9NUW8 | recombinant TDP1, AlphaScreen DNA substrate cleavage | Potency, µM (series often up to 130 µM), without a hit: at the highest dose activity change, negative = inhibition, actives largely listed as inhibitors | hit rate 0.28% among 350,000 | AID 485290; note: potency is the fitted concentration of half-maximal effect; % is set by controls: 0 for no effect and ±100 for the full control effect; nearly all actives have a fitted effect of over 40% in size
# Target sequence (Q9NUW8 whole entry, looked up): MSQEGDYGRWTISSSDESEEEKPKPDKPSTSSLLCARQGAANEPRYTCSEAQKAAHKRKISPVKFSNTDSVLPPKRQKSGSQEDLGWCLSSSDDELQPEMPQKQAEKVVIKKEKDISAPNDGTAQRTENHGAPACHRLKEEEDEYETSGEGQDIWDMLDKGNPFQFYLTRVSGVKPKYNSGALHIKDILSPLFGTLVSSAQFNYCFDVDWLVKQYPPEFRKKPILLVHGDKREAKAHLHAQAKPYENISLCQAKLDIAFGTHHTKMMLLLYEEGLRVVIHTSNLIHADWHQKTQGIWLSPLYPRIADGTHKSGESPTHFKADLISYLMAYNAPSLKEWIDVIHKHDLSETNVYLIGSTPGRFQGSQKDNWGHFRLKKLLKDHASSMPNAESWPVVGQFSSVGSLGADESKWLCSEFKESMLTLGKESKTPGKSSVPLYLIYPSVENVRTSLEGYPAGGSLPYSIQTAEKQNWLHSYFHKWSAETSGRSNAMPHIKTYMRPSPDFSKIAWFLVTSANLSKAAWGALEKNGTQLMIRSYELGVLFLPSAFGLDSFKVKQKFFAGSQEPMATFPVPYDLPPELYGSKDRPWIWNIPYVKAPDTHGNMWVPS
#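 AlphaScreen read-out: signal falls as enzyme removes the 3' tyrosine-FITC from a 5'-biotinylated DNA oligo (15 nM, 5 min, RT). Enzyme was E. coli-made recombinant Tdp1 at 1 nM, exposed to compound for 15 min beforehand; beads 10 ug/ml, 10 min.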
# TGFb inhibitor: TGF-b pathway inhibition; HepG2 CAGA-GFP TGF-b/SMAD3 reporter, GFP fluorescence, 18 h; TGF-beta stimulated, 500 pg/mL final; Potency, µM (top dose mostly 46.1 µM), for the others: top-dose activity, negative = inhibition, most hits filed as inhibitors; hit rate 1.2% among 410,000; note: potency is the fitted concentration of half-maximal effect; % is set by controls: 0 for no effect and ±100 for the full control effect; nearly all actives have a fitted effect of over 65% in size
#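 First, reporter cells (HEPG2 CAGA-GFP) rested 2 h at 37 degrees C. Next, compounds were pinned in and TGF-beta added to 500 pg/mL final. After 18 h, GFP was imaged per cell and summed per well.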
# Active calls of the source: *; ? = inconclusive; · = not tested or not shown; [ ] = another dose, or the depositor's remark. In the library only some 18% were active in any assay of this set; here they are far more common. Unless noted, calls come from the whole dose curve; as a rule, active = well fitted curve in the direction sought with a large enough effect; inconclusive = small, poorly fitted or top-dose-only effect, or another doubt; inactive = no such curve, though single readings can be large; an effect the other way counts as inactive or inconclusive.
SMILES,DT40 TDP1 CPT,IL-1B inflam inh,TDP1 cell noCPT,HepG2 tox,TDP1 inh,TGFb inhibitor
COc1cc2c(cc1OC)C(COc1ccc3c(C)cc(=O)oc3c1)N(C(=O)c1cccc(OC)c1OC)CC2 (stereo not given),?,·,23µM*,13%,-6%,?
CC1CCCN(CCCNC(=O)c2cc3c(s2)-c2ccccc2OC3)C1 (stereo not given),?,-77*,?,-58%,-1%,?
COc1ccc(-c2csc(N(CCc3ccc(OC)c(OC)c3)C(=O)COc3ccccc3)n2)cc1,?,7,16µM*,-23%,0%,?
Clc1ccccc1-c1nc(N2CCNCC2)c2ccccc2n1,1%,·,-17%,·,·,·
COc1ccc([C@H]2N[C@]3(CCCN(CC4CCCCC4)C3=O)[C@H]3C(=O)N(Cc4ccccc4)C(=O)[C@@H]23)cc1,?,-7,21µM*,-15%,·,1%
COc1ccccc1C(=O)Nc1ccccc1N1CCCCC1,?,-28,18µM*,-17%,·,-20%
O=C(CN1CCN(c2ccc(F)cc2)CC1)Nc1ccccc1C(=O)NCCc1ccccc1,?,21,16µM*,-13%,5%,?
COC1=C2C[C@H](C)C[C@H](OC)[C@H](O)[C@@H](C)/C=C(/C)[C@H](OC(N)=O)[C@@H](OC)/C=C\C=C(\C)C(=O)NC(=CC1=O)C2=O,·,·,·,·,0%,·
NC(c1csc(NC(=O)Nc2ccccc2)n1)C1CCCCC1 (stereo not given),?,?,15µM*,-82%,·,?
CN1C(=O)CC(CC(=O)N2CCCCC2CCO)(c2cccc(F)c2)C1=O (stereo not given),14%,·,1%,·,·,·
O=C(NNc1cc(C(F)(F)F)nc2ccccc12)Nc1cccc(Cl)c1,?,-89*,16µM*,-37%,·,?
COc1ccccc1-c1cc(C(=O)N/N=C/c2ccoc2)c2ccccc2n1,?,28,7.3µM*,-1%,4%,3%
O=C(CCCCn1ccc(=O)[nH]c1=O)Nc1ccc(O)c(C(=O)O)c1,-3%,-2,-9%,-10%,·,13%
Cc1oc(-c2ccccc2Cl)nc1CN1CCCC1c1ccc(F)cc1 (stereo not given),?,11,-36%,-55%,7%,-23%
CC(C)(C)NC(=O)C[C@H]1C[C@H](C(=O)N2CCCCC2)[C@@]2(CCc3ccccc3)c3[nH]c4cc(-c5ccco5)ccc4c3CCN2C1=O,18µM*,0,23µM*,-22%,3%[56.1 µM],?
CC(C)c1ccc2c(c1)-c1ccccc1S(=O)(=O)N2CC(=O)N1CCCCC1,?,·,?,2%,2%,-20%
O=C(Nc1ccc(N2CCCC2)cc1)c1ccc(Cl)cc1Cl,0%,-10,-5%,-7%,·,1%
COc1cccc(-c2[nH]nc3c2C(c2ccoc2)C(C#N)=C(N)O3)c1 (stereo not given),-26%,-14,-23%,-6%,-8%,-5%
O=C(CC(=O)Nc1cc(Cl)ccc1Cl)Nc1cc(Cl)ccc1Cl,-15%,12,18%,-3%,·,-14%
Cc1ccc(NC(=O)CSCC(=O)Nc2ccccc2C(=O)NC2CC2)cc1,16%,1,-1%,-2%,0%[0.505 µM],-24%
Cc1ccc2[nH]cc(C(c3ccccc3)c3cccs3)c2c1 (stereo not given),?,·,18µM*,16µM*,1%,13µM*
CCc1nc2c(OCCC3CCCCC3)cccn2c1N(C)C(=O)c1ccc(C)cc1,15µM*,-99*,15µM*,20µM*,·,?
COc1ccc(NC(=O)C(c2ccc(OC)cc2)N(Cc2ccco2)C(=O)CC2NC(=O)NC2=O)cc1 (stereo not given),10%,25,-9%,4%,5%,4%
Cn1c(=O)c(C(=O)NNC(=O)c2ccc(Br)cc2)c(O)c2ccccc21,?,24,18µM*,-44%,·,7.1µM*
Cc1cc2c(cc1C)CSC(c1c(O)ccc3ccccc13)SC2,?,-78*,?,-99%,1%,?
SMILES,DT40 TDP1 CPT,IL-1B inflam inh,TDP1 cell noCPT,HepG2 tox,TDP1 inh,TGFb inhibitor
Cc1noc(C)c1COC(=O)/C=C/c1ccc(Cl)cc1,?,7,16µM*,9%,-8%,14%
Cc1ccc2cc(CN(Cc3ccc(F)cc3)Cc3nnnn3C3CCCC3)c(=O)[nH]c2c1,29µM*,-61*,?,-26%,12%,19%
O=S(=O)(Nc1ccccc1N1CCCC1)c1ccccc1C(F)(F)F,21µM*,36,21µM*,-32%,·,-8%
COc1cc2cc(CN(Cc3cccs3)C(=S)Nc3ccccc3)c(=O)[nH]c2cc1OC,?,13,21µM*,8%,-3%,-34%
CCC1CCCCN1c1nc(-c2cccc(OC)c2O)nc2ccccc12 (stereo not given),?,-8,?,2%,6%,?
CC(=O)Nc1ccc(S(=O)(=O)NCCC(=O)OCC(=O)N2CCN(C(=O)c3ccco3)CC2)cc1,2%,0,-1%,1%,40µM*,4%
C[C@H]1/C=C\CC(=O)NCc2cccc(c2)CNC(=O)N[C@H]1c1ccccc1,·,·,·,·,5%,·
CCOC(=O)N1CCN(C(=O)C2CCCN(c3ncnc4c3nc3n4CCCCC3)C2)CC1 (stereo not given),?,10,?,2%,6%,35%
COc1ccc(Cn2ccc3nc(C)c(C(=O)Nc4ccc(OC(F)(F)F)cc4)cc3c2=O)cc1,?,·,?,-24%,-1%,-27%
COC(=O)c1ccc(N=NN2CCCCCC2)cc1,1%,-63*,2%,-6%,-8%,7%
O=C(Cc1ccc(Cl)c(Cl)c1)Nc1ccc(S(=O)(=O)Nc2ncccn2)cc1,13%,15,-20%,-16%,11%,-11%
O=S(=O)(Nc1ccc(-c2csc(-c3ccccc3)n2)cc1)c1ccccc1,-41%,-102*,18µM*,14µM*,-3%,?
Cc1nc(S/C(=C\c2ccc(-c3ccc(C(=O)O)c(Cl)c3)o2)C(=O)O)n[nH]1,-8%,0,-19%,-9%,3.2µM*,-14%
O=C1NC[C@H](Cc2ccccc2)N(CCc2cccc(F)c2)C1=O,-14%,5,-4%,7%,-1%,9%
O=C(CCl)Nc1cccc(S(=O)(=O)N2CCCCCC2)c1,4.1µM*,-102*,5.2µM*,-65%,11%,?
COCCNC(=O)CSc1nc(-c2ccc(C)cc2)nc2c1c(=O)n(C)c(=O)n2C,-15%,·,-2%,-1%,8%,1%
CC1c2cc3c(cc2CCN1C(=O)c1ccc(Cl)cc1)OCCCO3 (stereo not given),16µM*,-59*,13µM*,-2%,5%,-28%
COc1cccc(C(=O)OCC(=O)Nc2ccc(N3CCOCC3)cc2)c1,1%,11,-10%,0%,0%,2%
CCc1ccc(CNC(=O)Cc2c(C(=O)O)c(C)cn2C)cc1,6%,·,-9%,1%,0%,-13%
